Measured values taken from PubChem BioAssay AID651742 (Broad Institute, 2012).
Screen size: about 5,600 compounds; about 780 (14%) were called active. Roughly 3% stayed inconclusive and do not appear here. The list is a sample of the results. Unmarked numbers belong to inactive results.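 Rule for the calls: active = mean signal decrease across replicates above about 35% based on untreated-well scatter, with enough replicates individually passing (limit read from the data); inconclusive = no rule stated though some were filed; inactive = the rest.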

assay: cytotoxicity in mouse NIH/3T3 fibroblasts, confirmation, cytotoxicity control for T. cruzi proliferation inhibitor project, cell-based, cherry-pick, single point (AID 651742); settings: NIH/3T3 viability, CellTiter-Glo ATP luminescence, 90 h; at 8.35 µM; active compounds read high;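 note: 0% = median of neutral control wells and 100% = median of positive control wells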

| SMILES | cytotoxicity (signal decrease) |
| --- | --- |
| N#C[C@@H]1[C@@H](c2ccc(C#Cc3cccc(F)c3)cc2)[C@@H](CO)N1C(=O)C1CCC1 | 29.1% |
| C[C@H](CO)N1C[C@H](C)[C@@H](CN(C)S(=O)(=O)c2ccc(F)cc2)Oc2cc(C3=CCCC3)ccc2S1(=O)=O | 50.5% (active) |
| CCCC#Cc1ccc2c(c1)O[C@H](CN(C)C(=O)CC)[C@@H](C)CN([C@H](C)CO)S2(=O)=O | 17.5% |
| Cc1ccccc1S(=O)(=O)N1CC[C@H]2[C@H](CO)Nc3ccc(-c4cccc(F)c4)cc3[C@H]21 | 52.4% (active) |
| OC[C@@H]1[C@H](c2ccc(C#CC3(O)CCCC3)cc2)[C@H]2CN(Cc3cncnc3)CCCCN12 | 13.7% |
| COc1ccc(NC(=O)Nc2ccc3c(c2)C(=O)N([C@H](C)CO)C[C@H](C)[C@H](CN(C)S(=O)(=O)c2ccc(Cl)cc2)OCCCC[C@H](C)O3)cc1 | -12.7% |
| C[C@H]1CCCCO[C@@H](CN(C)S(=O)(=O)c2cccs2)[C@@H](C)CN([C@@H](C)CO)C(=O)c2cc(NS(=O)(=O)c3ccc(Cl)cc3)ccc2O1 | 5.91% |
| C[C@@H]1CN([C@H](C)CO)S(=O)(=O)c2ccc(C#CC3CCCC3)cc2O[C@@H]1CN(C)Cc1cccnc1 | 48.5% (active) |
| CC(=O)N(C)C[C@H]1Oc2cc(C#CCN(C)C)ccc2S(=O)(=O)N([C@@H](C)CO)C[C@@H]1C | 4.99% |
| COCC#Cc1ccc([C@@H]2[C@H](CO)N3CCCCN(C(=O)CN(C)C)C[C@@H]23)cc1 | -18.1% |
| OC[C@@H]1[C@H](c2ccc(C#Cc3ccccc3)cc2)[C@@H]2CN(Cc3cncnc3)CCCCN12 | 41.5% (active) |
| COc1cccc(S(=O)(=O)N2CCCCN3[C@H](CO)[C@H](c4ccc(C#CC5CC5)cc4)[C@H]3C2)c1 | 24.2% |
| C[C@H]1CN([C@@H](C)CO)C(=O)c2cc(NC(=O)Nc3ccc4c(c3)OCO4)ccc2O[C@@H]1CN(C)Cc1ccc(Oc2ccccc2)cc1 | 16% |
| C[C@@H]1CN([C@@H](C)CO)C(=O)c2cc(NC(=O)Nc3ccc(C(F)(F)F)cc3)ccc2O[C@@H](C)CCCCO[C@H]1CN(C)C(=O)c1ccccc1 | 23.5% |
| CC(=O)N1CC[C@@H]2[C@H](CO)Nc3ccc(C#Cc4ccccc4F)cc3[C@@H]21 | -0.01% |
| Cc1ccccc1-c1ccc([C@@H]2[C@H](CO)N3CCCCN(S(=O)(=O)c4ccc(F)cc4)C[C@@H]23)cc1 | 43.8% (active) |
| C[C@@H]1CN([C@H](C)CO)C(=O)Cc2cc(NC(=O)c3ccncc3)ccc2O[C@H]1CN(C)Cc1ccc(-c2ccccc2)cc1 | 32.8% |
| O=S(=O)(Cc1ccccc1)N1CCCCN2[C@@H](CO)[C@@H](c3ccc(-c4ccc(F)cc4)cc3)[C@@H]2C1 | 68.5% (active) |

| SMILES | cytotoxicity (signal decrease) |
| --- | --- |
| CN(C)C(=O)c1ccc(-c2ccc3c(c2)[C@H]2[C@H](CCN2C(=O)c2ccc4c(c2)OCO4)[C@H](CO)N3)cc1 | -2.98% |
| C[C@H](CO)N1C[C@H](C)[C@H](CN(C)C(=O)Nc2ccc(C(F)(F)F)cc2)OCCCC[C@H](C)Oc2ccc(NC(=O)C3CCCCC3)cc2C1=O | -27% |
| COc1ccc(S(=O)(=O)N(C)C[C@H]2Oc3c(NC(=O)Nc4cccc5ccccc45)cccc3C(=O)N([C@@H](C)CO)C[C@H]2C)cc1 | 19.4% |
| C[C@@H]1CCCCO[C@H](CN(C)C(=O)CCC(F)(F)F)[C@H](C)CN([C@H](C)CO)C(=O)c2cc(NS(C)(=O)=O)ccc2O1 | 5.17% |
| C[C@H]1CCCCO[C@H](CN(C)S(=O)(=O)c2ccc(Cl)cc2)[C@@H](C)CN([C@@H](C)CO)C(=O)c2cc(NC(=O)Nc3ccc4c(c3)OCO4)ccc2O1 | 6.45% |
| COc1ccccc1-c1ccc2c(c1)O[C@@H](CN(C)C)[C@H](C)CN([C@H](C)CO)S2(=O)=O | -9.91% |
| COc1ccc(S(=O)(=O)N2CCCCN3[C@H](CO)[C@@H](c4ccc(C#CC(C)C)cc4)[C@H]3C2)cc1 | 27.6% |
| C[C@@H]1CCCCO[C@H](CN(C)Cc2ccccc2)[C@@H](C)CN([C@@H](C)CO)C(=O)c2cc(NC(=O)Nc3ccc(F)cc3)ccc2O1 | 27.1% |
| C[C@@H]1CN([C@H](C)CO)S(=O)(=O)c2ccc(-c3cccc(C#N)c3)cc2O[C@@H]1CN(C)C(=O)Nc1ccccc1F | 45.7% (active) |
| C[C@H]1CN([C@@H](C)CO)C(=O)c2cccc(NS(=O)(=O)c3cn(C)cn3)c2O[C@@H]1CN(C)CC1CCCCC1 | -8.55% |
| C[C@H]1CN([C@@H](C)CO)C(=O)c2cc(C#CC3CCCCC3)cnc2O[C@H]1CN(C)S(=O)(=O)c1ccccc1 | 4.57% |
| CN(C)C(=O)c1ccc(-c2ccc([C@H]3[C@@H](CO)N4CCCCN(CC5CC5)C[C@H]34)cc2)cc1 | -1.46% |
| C[C@@H]1CN([C@@H](C)CO)C(=O)CCCn2cc(nn2)CO[C@@H]1CN(C)S(=O)(=O)c1ccccc1F | -3.89% |
| Cc1cccc(-c2ccc([C@@H]3[C@H](CO)N4CCCCN(C(=O)c5ccc6c(c5)OCO6)C[C@@H]34)cc2)c1 | 69.7% (active) |
| COc1ccc(NC(=O)N(C)C[C@H]2OCCCC[C@H](C)Oc3ccc(NC(=O)Nc4ccc(C(F)(F)F)cc4)cc3C(=O)N([C@@H](C)CO)C[C@@H]2C)cc1 | -11.5% |
| C[C@@H]1CN([C@@H](C)CO)C(=O)c2cc(NC(=O)Nc3cccc4ccccc34)ccc2O[C@H]1CN(C)Cc1ccc(Oc2ccccc2)cc1 | 18.9% |
| C[C@@H]1CCCCO[C@@H](CN(C)C(=O)Nc2ccc(F)cc2)[C@H](C)CN([C@H](C)CO)C(=O)c2cc(NC(=O)Nc3cccc4ccccc34)ccc2O1 | 1.18% |
| C[C@@H]1CCCCO[C@H](CN(C)S(=O)(=O)c2ccc(F)cc2)[C@H](C)CN([C@@H](C)CO)C(=O)c2cc(NS(=O)(=O)c3ccccc3)ccc2O1 | -7.76% |
